Rows were chosen to be rich in hits. Some 2.2% of all compounds tested hit in one or more screens of this group.
ABCB6 inh MLPCN = ABCB6 transporter inhibitors, primary screen, K562-ABCB6 cells, flow cytometry, MLPCN library; K562-ABCB6 porphyrin accumulation, 1 h; active compounds read low; ATP-binding cassette sub-family B member 6 (Homo sapiens), Q9NP58; AID 602162, 2011; fluorescence ratio to DMSO, % at 10 µM; hit rate 0.19% among 360,000;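 active means fluorescence ratio to DMSO below 75%, the collection mean minus 3 SD; inconclusive means too few cells collected in the well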;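 further: signal is porphyrin accumulated inside mitochondria; 100% equals median channel fluorescence of DMSO control wells; lower ratio means ABCB6 inhibition with less porphyrin fluorescence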
Target sequence (Q9NP58 whole entry, looked up): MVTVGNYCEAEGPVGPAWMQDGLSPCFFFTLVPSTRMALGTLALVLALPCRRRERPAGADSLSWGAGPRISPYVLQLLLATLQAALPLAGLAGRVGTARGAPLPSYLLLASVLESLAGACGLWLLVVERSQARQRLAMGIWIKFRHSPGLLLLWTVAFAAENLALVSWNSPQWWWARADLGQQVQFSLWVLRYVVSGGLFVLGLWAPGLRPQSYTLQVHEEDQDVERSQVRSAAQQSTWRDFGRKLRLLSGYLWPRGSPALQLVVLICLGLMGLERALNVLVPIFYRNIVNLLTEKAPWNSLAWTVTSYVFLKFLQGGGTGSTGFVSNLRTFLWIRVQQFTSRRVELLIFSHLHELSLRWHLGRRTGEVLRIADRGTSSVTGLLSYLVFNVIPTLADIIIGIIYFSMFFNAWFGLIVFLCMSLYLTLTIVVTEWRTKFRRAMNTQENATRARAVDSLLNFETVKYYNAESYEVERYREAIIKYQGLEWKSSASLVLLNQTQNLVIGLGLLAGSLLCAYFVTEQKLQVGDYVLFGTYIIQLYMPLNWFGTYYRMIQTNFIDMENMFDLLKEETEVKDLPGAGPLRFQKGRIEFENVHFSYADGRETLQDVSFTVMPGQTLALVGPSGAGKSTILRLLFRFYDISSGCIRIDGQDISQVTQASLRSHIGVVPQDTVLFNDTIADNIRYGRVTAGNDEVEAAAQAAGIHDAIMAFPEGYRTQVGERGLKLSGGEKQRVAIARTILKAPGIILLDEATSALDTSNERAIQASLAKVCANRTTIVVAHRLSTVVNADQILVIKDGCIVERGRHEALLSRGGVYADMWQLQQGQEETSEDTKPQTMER
Myeloid diff MLP = induction of myeloid progenitor differentiation, primary screen, cell-based, flow cytometry, MLPCN library; calls only at 10 µM; ER-HoxA9 myeloid progenitors, lysozyme-GFP differentiation; AID 624256, 2012; hit rate 1% among 360,000;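 active means normalized GFP-positive differentiation at or above the plate's own cutoff, the solvent-only control mean plus 3 SD; inconclusive means no clear call, values can overlap the other calls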;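 further: cells exposed to compound for four days before flow analysis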
beta cell repl = inducers of MIN6 beta-cell proliferation, primary screen, ATP luminescence, uHTS; MIN6 cells proliferation, ATPlite luminescence, 48 h; cells starved in 0.2% serum; 100% = growth in 10% serum; proliferation, % at 10 µM; hit rate 0.29% among 330,000;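 active means compounds whose signal lies at least 3.5 SD above the mean of all wells on their plate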;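 further: 0% = DMSO-treated cells in low-serum medium and 100% = 10% serum control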
hiPSC survival = enhancers of single-cell hiPSC survival, primary screen, ATPlite luminescence. 100% = ROCK inhibitor wells, 0% = DMSO. survival enhancement, % at 20 µM. hit rate 0.044% among 360,000. AID 602274, 2012; in the data active means survival enhancement above about 18%;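 further: cells exposed to compounds for 16 hours before the ATP read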
H9c2 protect = cardioprotection against H2O2-induced cell death, primary screen, uHTS, H9c2 cells, ATPLite luminescence; H9c2 cardiomyocytes, H2O2 injury protection, 2 h; hit rate 0.63% among 360,000; protection from H2O2 cell death, % at 20 µM;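 active means compounds giving at least 50% protection of heart cells from peroxide-induced death in the single-dose screen, raw or plate-pattern-corrected value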;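 further: 0% = DMSO wells with peroxide and 100% = DMSO wells without peroxide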
Starred values were filed as active, the others as inactive; i = inactive; u = inconclusive; x = not tested or not shown; + = active, no number.

SMILES | ABCB6 inh MLPCN | Myeloid diff MLP | beta cell repl | hiPSC survival | H9c2 protect
CCN(CC)c1ccc(C(=O)NNC(=O)CN2C(=O)NC3(CCCCC3)C2=O)cc1 | 92 | i | 2 | 0 | -1
CN(C)c1cccc2c(S(=O)(=O)Nc3ccccn3)cccc12 | 93 | i | -1 | 0 | -2
Cc1ccc(N/N=C/C=C/c2ccco2)cc1 | 107 | i | -3 | 0 | -2
CC(=O)Nc1ccc2nc(-c3cccs3)[nH]c2c1 | 95 | i | -7 | -2 | -30
CCc1c(C)nc2cc(-c3cc(OC)cc(OC)c3)nn2c1N1CCCC1 | 97 | i | -5 | 4 | -19
COc1cccc(-n2c(SCC(=O)Nc3cc(C)on3)nc3ccccc3c2=O)c1 | 103 | i | -2 | 0 | 2
O=S(=O)(c1ccc2c(c1)OCCO2)N1CCC(c2nc3ccccc3[nH]2)CC1 | 89 | i | -3 | -2 | 5
Cc1cc(C)n(CCC(=O)N/N=C/c2ccccc2O)n1 | 102 | i | 0 | -1 | 54*
CCNc1nc(C)nc2c1oc1ccccc12 | 67* | i | -1 | -2 | 6
CC1N(C)c2cccc3cccc(c23)N1C | 138 | + | -3 | 1 | -4
COc1ccc(NC(=O)CC(C)NCCCN2CCCC2=O)cc1 (centres undefined) | 121 | + | -2 | 0 | 0
Cc1cc(NC(c2ccc(Cl)cc2)c2ccc3cccnc3c2O)no1 (centres undefined) | 97 | u | -4 | -2 | 58*
Cn1cc(C(=O)N/N=C/c2c(O)ccc3ccccc23)ccc1=O | 99 | x | -6 | -2 | 71*
O=C1CCCC2=C1C(c1ccco1)Nc1ccc3ccccc3c12 (centres undefined) | 106 | + | 0 | 5 | -20
Cc1cccc(-c2nc3c(c(SCC(=O)N4CCOCC4)n2)Cc2c(CO)cnc(C)c2O3)c1 | 97 | i | -3 | 0 | 51*
Cc1ccc2nc(SCC(=O)N3CCCCC3)nc(=O)n2c1 | 98 | i | -5 | 1 | 3
Cc1nn(-c2ccccc2)c(C)c1C(=O)OCC(=O)N1c2ccccc2NC(=O)C1(C)C | 95 | i | 3 | 3 | 99*
COc1ccccc1NC(=O)c1cc(-c2cc(OC)c(OC)c(OC)c2)nc2ccccc12 | 93 | i | -1 | 0 | 66*
O=C(/C=C/c1ccccc1)NNC(=O)C1CC1 | 65* | i | -3 | -2 | 3
Cn1c(CCCNC(=O)c2ccccc2)nc2ccccc21 | 103 | i | 1 | -4 | 7
Cc1ccc(CNC(=O)c2ccc(S(=O)(=O)Nc3c(C)n(C)n(-c4ccccc4)c3=O)cc2)cc1 | 96 | i | 1 | 0 | 1
O=C(COc1ccc(F)cc1)Nc1nc(-c2ccccn2)cs1 | 99 | i | -5 | 2 | 59*
Cc1cccc(-n2c(SCc3cc(=O)n4ccsc4n3)nc3ccccc3c2=O)c1 | 98 | i | -2 | 0 | 67*
O=S1(=O)N=C(N(CCO)/N=C/C=C/c2ccccc2)c2ccccc21 | 102 | + | x | 5 | 5
CCN(CC(=O)NCc1ccc(F)cc1)CC(=O)Nc1ccccc1-c1ccccc1 | 99 | + | -2 | 0 | 2
SMILES | ABCB6 inh MLPCN | Myeloid diff MLP | beta cell repl | hiPSC survival | H9c2 protect
C=CCNC(=O)C1(S(=O)(=O)c2ccccc2)CC=CC1 | 105 | u | -1 | 6 | -5
COc1cc2c(cc1OC)C(C)N(CCc1ccc(Cl)cc1)CC2 (centres undefined) | 98 | i | -2 | 0 | -4
N#CC1(NC(=O)COC(=O)c2cc(O)c3ccccc3c2O)CCCCC1 | 117 | + | -7 | 0 | -17
COc1nc(-c2ccccc2)nnc1-c1ccccc1 | 98 | i | x | -2 | -10
CN(C)c1ccncc1C(=O)Nc1ccc(F)cc1F | 100 | i | 0 | 0 | 0
COC(=O)c1ccccc1NC(=S)NC(=O)CC(C)C | 104 | i | -2 | 0 | 5
COc1cc(OC)c2c(-c3cccc(-c4cccc(C)c4)c3)cc(=O)oc2c1 | 96 | + | x | -2 | -14

Screening data deposited in PubChem by several laboratories.
